Measurements taken from PubChem BioAssay AID1159580 (chemical genetic matrix, 2015).
Hit rate of the full screen: of about 5,500 compounds, about 2,000 (36%) were called active. About 18% were inconclusive and are not listed. No stated cut-off is given here; in the data, active means normalized growth mostly below about 0.91 (no sharp cut-off); inconclusive means no clear call, values can overlap the other calls; inactive means mostly above about 0.92. This is one part of the list.

Test: chemical genetic growth profiling, strain panel (AID 1159580);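 further: tested at 20 µM; growth read once vehicle control cultures reached saturation at 30 °C; 1 = growth at the plate median or of vehicle wells; lower values mean less growth of the strain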
Conditions: growth OD

Measured: normalized growth

C/C=C/c1ccc2c(c1)OCO2
inactive: S. cerevisiae deletion strains, locus YJR075W, strain HOC1, active compounds read low 1.01 | S. cerevisiae deletion strains, locus YKL009W, strain mrt4, active compounds read low 1.02 | S. cerevisiae deletion strains, locus YKL068W, active compounds read low 1 | S. cerevisiae deletion strains, locus YKL085W, strain MDH1 (second series), active compounds read low 1.01 | S. cerevisiae deletion strains, locus YKL085W, strain MDH1, active compounds read low 1.01 | S. cerevisiae deletion strains, locus YKL160W, strain elf1, active compounds read low 1 | S. cerevisiae deletion strains, locus YKL190W, strain CNB1, active compounds read low 1.01 | S. cerevisiae deletion strains, locus YKR001C, strain vps1, active compounds read low 1.05 | S. cerevisiae deletion strains, locus YKR026C, strain gcn3, active compounds read low 0.997 | S. cerevisiae deletion strains, locus YKR091W, strain srl3, active compounds read low 1.01 | S. cerevisiae deletion strains, locus YLL001W, strain dnm1, active compounds read low 1.01 | S. cerevisiae deletion strains, locus YLL026W, active compounds read low 1.02 | S. cerevisiae deletion strains, locus YLL041C, strain sdh2, active compounds read low 1.02 | S. cerevisiae deletion strains, locus YLR027C, strain aat2, active compounds read low 1.02 | S. cerevisiae deletion strains, locus YLR039C, strain RIC1, active compounds read low 1.07 | S. cerevisiae deletion strains, locus YLR058C, strain SHM2, active compounds read low 1.01 | S. cerevisiae deletion strains, locus YLR102C, strain apc9, active compounds read low 1.01 | S. cerevisiae deletion strains, locus YLR113W, strain HOG1, active compounds read low 0.976 | S. cerevisiae deletion strains, locus YLR221C, strain rsa3, active compounds read low 0.994 | S. cerevisiae deletion strains, locus YLR258W, strain gsy2, active compounds read low 1.02 | S. cerevisiae deletion strains, locus YLR262C, strain YPT6 (second series), active compounds read low 1 | S. cerevisiae deletion strains, locus YLR262C, strain YPT6, active compounds read low 1.05 | S. cerevisiae deletion strains, locus YLR268W, strain sec22, active compounds read low 1.04 | S. cerevisiae deletion strains, locus YLR320W, strain mms22, active compounds read low 1.01 | S. cerevisiae deletion strains, locus YLR330W, strain CHS5, active compounds read low 1.02 | S. cerevisiae deletion strains, locus YLR342W, strain FKS1 (second series), active compounds read low 1.03 | S. cerevisiae deletion strains, locus YLR342W, strain FKS1, active compounds read low 1.02 | S. cerevisiae deletion strains, locus YLR357W, strain rsc2, active compounds read low 1.03 | S. cerevisiae deletion strains, locus YLR370C, strain arc18, active compounds read low 1.02 | S. cerevisiae deletion strains, locus YLR371W, strain rom2, active compounds read low 1.01 | S. cerevisiae deletion strains, locus YLR384C, strain iki3, active compounds read low 1.03 | S. cerevisiae deletion strains, locus YLR418C, strain cdc73, active compounds read low 1 | S. cerevisiae deletion strains, locus YML016C, strain PPZ1, active compounds read low 1.01 | S. cerevisiae deletion strains, locus YML032C, strain rad52, active compounds read low 0.996 | S. cerevisiae deletion strains, locus YML120C, strain ndi1, active compounds read low 1.03 | S. cerevisiae deletion strains, locus YML124C, strain tub3, active compounds read low 1 | S. cerevisiae deletion strains, locus YMR058W, strain fet3, active compounds read low 1.02 | S. cerevisiae deletion strains, locus YMR078C, strain ctf18, active compounds read low 1.01 | S. cerevisiae deletion strains, locus YMR125W, strain sto1, active compounds read low 1.03 | S. cerevisiae deletion strains, locus YMR129W, active compounds read low 1.02 | S. cerevisiae deletion strains, locus YMR205C, strain PFK2, active compounds read low 1.02 | S. cerevisiae deletion strains, locus YMR223W, strain ubp8, active compounds read low 0.99 | S. cerevisiae deletion strains, locus YMR231W, strain pep5, active compounds read low 1.02 | S. cerevisiae deletion strains, locus YMR263W, strain SAP30, active compounds read low 1.01 | S. cerevisiae deletion strains, locus YMR307W, strain GAS1, active compounds read low 0.986 | S. cerevisiae deletion strains, locus YNL067W, strain RPL9B, active compounds read low 1.01 | S. cerevisiae deletion strains, locus YNL071W, strain lat1, active compounds read low 1.02 | S. cerevisiae deletion strains, locus YNL153C, strain GIM3, active compounds read low 1.03 | S. cerevisiae deletion strains, locus YNL183C, strain NPR1, active compounds read low 0.948 | S. cerevisiae deletion strains, locus YNL209W, strain ssb2, active compounds read low 1.02 | S. cerevisiae deletion strains, locus YNL233W, strain BNI4, active compounds read low 1.02 | S. cerevisiae deletion strains, locus YNL248C, strain rpa49, active compounds read low 0.998 | S. cerevisiae deletion strains, locus YNL250W, strain rad50, active compounds read low 1.01 | S. cerevisiae deletion strains, locus YNL271C, strain bni1, active compounds read low 1.01 | S. cerevisiae deletion strains, locus YNL298W, strain CLA4, active compounds read low 1.01 | S. cerevisiae deletion strains, locus YNL307C, strain MCK1, active compounds read low 1.02 | S. cerevisiae deletion strains, locus YNL322C, strain KRE1 (second series), active compounds read low 1.02 | S. cerevisiae deletion strains, locus YNL322C, strain KRE1, active compounds read low 1.01 | S. cerevisiae deletion strains, locus YNR049C, strain mso1, active compounds read low 1.02 | S. cerevisiae deletion strains, locus YNR052C, strain pop2, active compounds read low 0.996 | S. cerevisiae deletion strains, locus YOL006C, strain TOP1, active compounds read low 1.16 | S. cerevisiae deletion strains, locus YOL012C, strain htz1 1.12 | S. cerevisiae deletion strains, locus YOL147C, strain pex11, active compounds read low 1 | S. cerevisiae deletion strains, locus YOR001W, strain rrp6, active compounds read low 1.01 | S. cerevisiae deletion strains, locus YOR061W, strain CKA2, active compounds read low 1.01 | S. cerevisiae deletion strains, locus YOR069W, strain VPS5, active compounds read low 1.01 | S. cerevisiae deletion strains, locus YOR070C, strain gyp1, active compounds read low 1.02 | S. cerevisiae deletion strains, locus YOR080W, strain dia2, active compounds read low 1.03 | S. cerevisiae deletion strains, locus YOR083W, strain WHI5, active compounds read low 0.993 | S. cerevisiae deletion strains, locus YOR106W, strain vam3, active compounds read low 1.01 | S. cerevisiae deletion strains, locus YOR136W, strain idh2, active compounds read low 0.999 | S. cerevisiae deletion strains, locus YOR144C, strain elg1, active compounds read low 0.998 | S. cerevisiae deletion strains, locus YOR184W, strain ser1, active compounds read low 0.994 | S. cerevisiae deletion strains, locus YOR231W, strain MKK1, active compounds read low 0.959 | S. cerevisiae deletion strains, locus YOR265W, strain rbl2, active compounds read low 1.02 | S. cerevisiae deletion strains, locus YOR270C, strain vph1, active compounds read low 1.03 | S. cerevisiae deletion strains, locus YOR290C, strain snf2, active compounds read low 0.999 | S. cerevisiae deletion strains, locus YOR316C, strain cot1, active compounds read low 1.01 | S. cerevisiae deletion strains, locus YPL051W, strain arl3, active compounds read low 1.01 | S. cerevisiae deletion strains, locus YPL055C, strain LGE1, active compounds read low 1.03 | S. cerevisiae deletion strains, locus YPL078C, strain atp4, active compounds read low 1.01 | S. cerevisiae deletion strains, locus YPL106C, strain sse1, active compounds read low 1 | S. cerevisiae deletion strains, locus YPL240C, strain hsp82, active compounds read low 1.02 | S. cerevisiae deletion strains, locus YPL241C, strain CIN2, active compounds read low 1.01 | S. cerevisiae deletion strains, locus YPL256C, strain CLN2, active compounds read low 0.962 | S. cerevisiae deletion strains, locus YPR119W, strain clb2, active compounds read low 1.01 | S. cerevisiae deletion strains, locus YPR141C, strain kar3, active compounds read low 1.01 | S. cerevisiae deletion strains, locus YPR163C, strain tif3, active compounds read low 1 | S. cerevisiae deletion strains, locus YPR167C, strain met16, active compounds read low 1.02 | S. cerevisiae deletion strains, strain wtn01, active compounds read low 1.06 | S. cerevisiae strains, strain wild type, active compounds read low 1.01
